According to PubChem BioAssay:
Active and inactive are the calls of the source. Unless noted, no rule for the calls is given here.

Tests used:
[1] = A549 cell viability effects, profiling panel, calcein-AM fluorescence, 48 h, basal (AID 1162); conditions: higher = more signal; also: test concentration not given here
[2] = adipocyte viability effects, profiling panel, cell-based, 3T3-L1 adipocytes, calcein-AM fluorescence, 48 h, basal (AID 1163); conditions: 3T3-L1 adipocytes viability, higher = more signal; also: test concentration not given here
[3] = HepG2 cell viability effects, profiling panel, calcein-AM fluorescence, 48 h, basal (AID 1164); conditions: higher = more signal; also: test concentration not given here
[4] = MM1S cell viability effects, profiling panel, calcein-AM fluorescence, 48 h, basal (AID 1165); conditions: higher = more signal;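 also: viability of MM1S multiple myeloma cells under basal unstimulated conditions; test concentration not given here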
[5] = basal RPMI8226 viability, no added stimulus, profiling panel, cell-based, calcein-AM fluorescence, 48 h, PK04 Diversity Set (AID 1166); conditions: RPMI8226 myeloma viability, higher = more signal;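 also: cells grown under basal conditions without added stimulus; test concentration not given here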
[6] = basal HepG2 mitochondrial membrane potential changes, profiling panel, cell-based, JC-1 fluorescence, 24 h, 100 nL compound (AID 1167); conditions: higher = more signal; also: test concentration not given here
[7] = basal 3T3-L1 adipocyte mitochondrial potential changes, profiling panel, cell-based, JC-1 fluorescence, 3T3-L1 adipocytes, 24 h, 100 nL compound (AID 1168); conditions: JC-1 mitochondrial fluorescence, higher = more signal, called active from +8 up or from −8 down; also: test concentration not given here
[8] = basal RPMI8226 mitochondrial membrane potential changes, profiling panel, cell-based, JC-1 fluorescence, 24 h, 100 nL compound (AID 1169); conditions: RPMI8226 myeloma, JC-1 mitochondrial potential fluorescence, higher = more signal; also: test concentration not given here
[9] = basal MM1S mitochondrial membrane potential changes, profiling panel, cell-based, JC-1 fluorescence, 24 h, 100 nL compound (AID 1170); conditions: higher = more signal; also: test concentration not given here
[10] = A549 lung cancer cell viability effects, profiling panel, resazurin fluorescence, 24 h, PK04 Diversity Set (AID 1171); conditions: higher = more signal, called active from +8 up or from −8 down; also: test concentration not given here
[11] = HepG2 liver cancer cell viability effects, profiling panel, resazurin fluorescence, 24 h, PK04 Diversity Set (AID 1172); conditions: higher = more signal; also: test concentration not given here
[12] = basal S. cerevisiae growth modulation, no modifier, primary screen, OD600, strain BY4716, 24 h, basal condition (AID 1173); conditions: OD600, 24 h, higher = more signal, called active from +8 up or from −8 down
[13] = MM1S myeloma cell viability, profiling panel, resazurin fluorescence, basal, 24 h, PK04 Diversity Set (AID 1174); conditions: higher = more signal, called active from +8 up or from −8 down;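 also: MM1S multiple myeloma cell line; test concentration not given here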
[14] = target: Dihydroorotate dehydrogenase (quinone), mitochondrial (Plasmodium falciparum (isolate 3D7)) (UniProt Q08210); assay: PfDHODH enzyme inhibitors, primary screen, biochemical, C-terminal His tag, absorbance 600 nm (AID 1175); conditions: DCIP absorbance 600 nm, higher = more signal, called active from +8 up or from −8 down;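 also: recombinant parasite enzyme with a five histidine tag at its C terminus; test concentration not given here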
Chain of Dihydroorotate dehydrogenase (quinone), mitochondrial (Plasmodium falciparum (isolate 3D7)) (Q08210 whole entry, looked up): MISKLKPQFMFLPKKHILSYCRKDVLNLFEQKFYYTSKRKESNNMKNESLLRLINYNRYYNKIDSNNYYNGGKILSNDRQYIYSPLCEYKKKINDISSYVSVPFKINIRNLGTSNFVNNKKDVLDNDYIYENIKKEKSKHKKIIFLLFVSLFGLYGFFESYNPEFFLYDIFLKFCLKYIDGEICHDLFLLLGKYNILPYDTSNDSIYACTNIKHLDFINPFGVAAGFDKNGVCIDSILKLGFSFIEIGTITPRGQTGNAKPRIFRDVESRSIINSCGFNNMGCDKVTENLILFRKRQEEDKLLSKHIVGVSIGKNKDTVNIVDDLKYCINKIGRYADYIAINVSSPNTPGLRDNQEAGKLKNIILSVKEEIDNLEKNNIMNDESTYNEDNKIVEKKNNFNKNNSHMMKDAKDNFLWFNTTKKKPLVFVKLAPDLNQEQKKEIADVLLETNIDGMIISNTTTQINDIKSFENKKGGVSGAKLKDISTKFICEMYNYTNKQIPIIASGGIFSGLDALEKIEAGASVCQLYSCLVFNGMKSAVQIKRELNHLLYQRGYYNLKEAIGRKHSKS

[15] = P. aeruginosa biofilm formation inhibitors, primary screen, strain PAO1, LB-PBS medium, absorbance 600 nm (AID 1176); also: test concentration not given here; conditions: P. aeruginosa PAO1 growth/biofilm, A600, 12 h; higher = more signal
[16] = S. cerevisiae RM11-1a growth modifiers, primary screen, strain RM11-1a, OD600, basal, 24 h (AID 1177); conditions: OD600, 24 h, higher = more signal, called active from +8 up or from −8 down;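 also: cultures grown under basal conditions with no added stressor; test concentration not given here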
[17] = E. coli acrAB mutant growth effects, primary screen, E. coli filamentation inducers, strain DRC39, OD650, 24 h (AID 1178); conditions: higher = more signal, called active from +8 up or from −8 down;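 also: growth measured as culture turbidity by optical density at 650 nm; test concentration not given here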
[18] = E. coli acrAB mutant growth effects, primary screen, E. coli filamentation inducers, strain DRC39, OD650, 48 h (AID 1179);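 also: screen aims at cell division blockers that make cells filament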; conditions: E. coli DRC39 delta-acrAB growth, higher = more signal, called active from +8 up or from −8 down
[19] = RPMI8226 myeloma cell viability, profiling panel, resazurin fluorescence, basal, 24 h, PK04 Diversity Set (AID 1180); conditions: higher = more signal;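 also: RPMI8826 multiple myeloma cell line at 5000 cells per well; test concentration not given here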
[20] = target: E3 ubiquitin-protein ligase XIAP (Homo sapiens) (UniProt P98170); assay: XIAP binders, primary screen, biophysical, small-molecule microarray, fluorescence 635 nm (AID 1181); conditions: small-molecule microarray binding, higher = more signal;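 also: score merges 667 nm emission and signal to noise over triplicate slides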
Chain of E3 ubiquitin-protein ligase XIAP (Homo sapiens) (P98170 whole entry, looked up): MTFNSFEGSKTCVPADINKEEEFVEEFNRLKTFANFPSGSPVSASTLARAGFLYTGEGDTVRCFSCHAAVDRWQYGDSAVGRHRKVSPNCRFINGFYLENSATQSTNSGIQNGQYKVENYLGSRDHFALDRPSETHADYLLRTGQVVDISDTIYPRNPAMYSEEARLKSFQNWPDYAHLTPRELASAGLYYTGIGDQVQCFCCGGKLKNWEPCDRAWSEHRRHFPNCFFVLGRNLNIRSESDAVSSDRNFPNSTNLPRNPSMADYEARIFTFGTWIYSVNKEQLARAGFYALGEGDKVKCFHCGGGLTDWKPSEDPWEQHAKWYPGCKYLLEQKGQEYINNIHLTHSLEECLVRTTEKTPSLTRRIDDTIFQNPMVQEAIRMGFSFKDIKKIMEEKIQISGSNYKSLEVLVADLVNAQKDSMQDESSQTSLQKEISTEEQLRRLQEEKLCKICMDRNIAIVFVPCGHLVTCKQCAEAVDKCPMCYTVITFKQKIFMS

Which results are given for `COCC(=C=CC[C@@H](O)c1ccccc1OCCO)C[C@@H](O)c1ccccn1`?
z-score [1]: 0.0929; z-score [2]: 0.158; z-score [3]: -0.0698; z-score [4]: -0.591; z-score [5]: 0.211; z-score [6]: -0.95; z-score [7]: -0.99 (inactive); z-score [8]: 0.0537; z-score [9]: -0.952; z-score [10]: -0.709 (inactive); z-score [11]: -0.415; z-score [12]: -1.42 (inactive); z-score [13]: -0.249 (inactive); composite z-score [14]: -10.8 (active); z-score [15]: 0.354 (inactive); z-score [16]: -0.572 (inactive); z-score [17]: -0.268 (inactive); z-score [18]: -0.268 (inactive); z-score [19]: -0.348; composite z-score [20]: -0.0541

With `O=C1C2C=CC(C(O)c3cccc4ccccc34)N(Nc3ccccc3)C2C(=O)N1c1ccccc1` (stereo not given) as the molecule, how does the z-score [1] read?
Its z-score is 0.112.

And the z-score [2]?
The z-score was -1.54.

And the z-score [3]?
Its z-score is 0.22.

And the z-score [4]?
The z-score was -0.624.

What about the z-score [5] of the same molecule?
The z-score was -1.52.

And the z-score [6]?
The z-score was -1.09.

And the z-score [7]?
The z-score was -0.209 (inactive).

And the z-score [8]?
The z-score was -0.408.

And the z-score [9]?
Its z-score is -0.318.

And the z-score [10]?
The z-score was -0.854 (inactive).

What about the z-score [11] of the same molecule?
Its z-score is 0.451.

What about the z-score [12] of the same molecule?
Its z-score is -3.11 (inactive).

And the z-score [13]?
The z-score was 0.0605 (inactive).

And the composite z-score [14]?
The composite z-score was 0.651 (inactive).

What about the z-score [15] of the same molecule?
The z-score was 1.6 (inactive).

And the z-score [16]?
Its z-score is -0.0805 (inactive).

And the z-score [17]?
Its z-score is -0.148 (inactive).

What about the z-score [18] of the same molecule?
The z-score was 0.133 (inactive).

What about the z-score [19] of the same molecule?
Its z-score is -0.0011.

What about the composite z-score [20] of the same molecule?
The composite z-score was 0.197.

For `C=CC[C@]1(C(=O)N2CCOCC2)N=C(c2ccc(OCCCO)cc2)O[C@H]1c1ccccc1CN=[N+]=[N-]`, which z-score [1] is on record?
The z-score was 0.762.

What about the z-score [2] of the same molecule?
Its z-score is 0.399.

And the z-score [3]?
The z-score was 1.65.

And the z-score [4]?
The z-score was -0.0728.

What about the z-score [5] of the same molecule?
The z-score was -1.62.

What about the z-score [6] of the same molecule?
The z-score was 1.48.

And the z-score [7]?
Its z-score is 0.114 (inactive).

What about the z-score [8] of the same molecule?
Its z-score is -0.977.

And the z-score [9]?
Its z-score is -0.508.

And the z-score [10]?
The z-score was -0.119 (inactive).

And the z-score [11]?
The z-score was -0.744.

And the z-score [12]?
The z-score was -0.33 (inactive).

And the z-score [13]?
Its z-score is -0.574 (inactive).

What about the composite z-score [14] of the same molecule?
Its composite z-score is 0.155 (inactive).

What about the z-score [15] of the same molecule?
Its z-score is -0.497 (inactive).

And the z-score [16]?
Its z-score is 0.301 (inactive).

And the z-score [17]?
Its z-score is -0.186 (inactive).

What about the z-score [18] of the same molecule?
Its z-score is 0.0726 (inactive).

And the z-score [19]?
Its z-score is -1.03.

What about the composite z-score [20] of the same molecule?
The composite z-score was 0.208.

Which z-score [1] does the source give for `O=C1C[C@@](C(=O)O)(c2ccc([N+](=O)[O-])cc2)[C@@H](c2ccc(CO)cc2)N1CC12CC3CC(CC(C3)C1)C2` here?
Its z-score is 0.0051.

And the z-score [2]?
Its z-score is 0.0068.

What about the z-score [3] of the same molecule?
The z-score was 0.313.

What about the z-score [4] of the same molecule?
The z-score was -1.49.

What about the z-score [5] of the same molecule?
The z-score was -2.4.

What about the z-score [6] of the same molecule?
The z-score was 0.609.

What about the z-score [7] of the same molecule?
The z-score was 0.473 (inactive).

What about the z-score [8] of the same molecule?
Its z-score is -0.15.

What about the z-score [9] of the same molecule?
The z-score was -0.811.

And the z-score [10]?
Its z-score is 0.689 (inactive).

And the z-score [11]?
The z-score was -0.246.

What about the z-score [12] of the same molecule?
The z-score was -0.418 (inactive).

What about the z-score [13] of the same molecule?
Its z-score is -0.646 (inactive).

What about the composite z-score [14] of the same molecule?
Its composite z-score is -3.13 (inactive).

And the z-score [15]?
The z-score was 0.692 (inactive).

And the z-score [16]?
Its z-score is 1.08 (inactive).

What about the z-score [17] of the same molecule?
Its z-score is 0.667 (inactive).

And the z-score [18]?
Its z-score is 0.507 (inactive).

What about the z-score [19] of the same molecule?
Its z-score is -0.474.

What about the composite z-score [20] of the same molecule?
Its composite z-score is -0.234.

What does the source list for `C#CCNS(=O)(=O)N(C)C`?
z-score [1]: -0.277; z-score [2]: -0.738; z-score [3]: 0.759; z-score [4]: 0.716; z-score [5]: -0.227; z-score [6]: 0.563; z-score [7]: 0.48 (inactive); z-score [8]: 0.0262; z-score [9]: -0.777; z-score [10]: 0.943 (inactive); z-score [11]: 0.175; z-score [12]: -0.61 (inactive); z-score [13]: -0.207 (inactive); composite z-score [14]: 0.196 (inactive); z-score [15]: -0.218 (inactive); z-score [16]: 0.648 (inactive); z-score [17]: -0.263 (inactive); z-score [18]: 0.56 (inactive); z-score [19]: 0.544; composite z-score [20]: -0.05
